In all, about 69,000 compounds went through this assay and about 8,600 (12%) showed an effect of 50% or more. For the sample, strong results were picked, then their nearest neighbours and some compounds at random.
Each compound was assayed on Plasmodium berghei (assay: Screen against P. berghei liver stage (PbLuc), transformed with Luciferase, at 10uM). Settings: tested at 10 uM.
Assay type: functional, HepG2

| SMILES | INHIBITION [%] |
| --- | --- |
| COCCNC(=O)NC1CCN(c2cnn(C)c2)C1 (centres undefined) | 16 |
| O=C1COc2cc(C(=O)NS(=O)(=O)c3cc(Cl)ccc3Cl)ccc2N1 | 37.4 |
| COc1ccc(CC(=O)N2CC[C@@H]3[C@H](CC2)N(C)CCS3(=O)=O)cc1 | 18.5 |
| OC(COc1ccc(F)cc1)CN1CCC(c2ccn[nH]2)CC1 (centres undefined) | 37.9 |
| Cc1ccc(CN2CCOCC3(C2)CN(c2ccc(C)s2)C(=O)CO3)o1 (centres undefined) | 64.2 |
| CN(C)CCOCC1CN(C(=O)c2cccn2C)Cc2ccnn2C1 (centres undefined) | -7.59 |
| O=C(CC1CNCCO1)N1CCC(c2cc(N3CCCC3)ncn2)CC1 (centres undefined) | -23.2 |
| Cc1csc(CN(C)CCOc2ccccc2)n1 | -4.23 |
| CC1CCN(C(=O)c2occc2COc2cccc(C#N)c2)CC1 | -122 |
| COCCNC(=O)N1CCN(C(=O)c2nsc3ccc(C)cc23)CC1 | -32.1 |
| CO[C@H]1CCN(c2ncc(F)cn2)[C@@H]2CN(Cc3ccco3)C[C@H]12 | 49.1 |
| COc1ccc(CCC2CCCCN2)cc1 (centres undefined) | 49.6 |
| Cc1cccc(CN(Cc2ccccn2)S(=O)(=O)N(C)C)c1 | -1.38 |
| Cc1nc(C2CCCN(C(=O)c3cc4c(s3)CCCC4)C2)no1 (centres undefined) | 11.2 |
| O=C(Nc1nnc(C2CC2)s1)NC1CCOc2ccccc21 (centres undefined) | 54.4 |
| Cc1ccc(OCCn2cnc3oc(C)c(C(=O)O)c3c2=O)cc1 | -1.04 |
| Cc1cc(C)nc(N2CCC(OCCN3CCCCC3)C2)n1 (centres undefined) | 58.2 |
| CCn1c(C)nnc1CN(C)C1CCN(CCCSC)C1 (centres undefined) | -69.3 |
| CCN(C)[C@H]1CN(C(=O)c2cccc(N3CCS(=O)(=O)CC3)c2)C[C@@H]1O | 8.74 |
| CCc1nc2c(c(NC3CCC3)n1)CCN(C(=O)CO)CC2 | 53.2 |
| Cc1nc(C)n(C2CCCN(C(=O)c3cccc4cn[nH]c34)C2)n1 (centres undefined) | 56 |
| O=C(NCC1CCN(c2ccncc2)CC1)C(O)c1ccccc1 (centres undefined) | 36.4 |
| O=S(=O)(CCc1ccccc1Cl)CC(O)CO (centres undefined) | 35.7 |

| SMILES | INHIBITION [%] |
| --- | --- |
| O=C(c1cscn1)N1CCO[C@H]2[C@@H](Oc3ccccn3)CC[C@@H]21 | 63.8 |
| COCCN(C)C[C@@H]1CN(c2nc(C)cc(C)n2)C[C@@H]1CO | 32.2 |
| O=C(NC[C@H]1OC[C@@H](NC2CCC(F)(F)CC2)[C@@H]1O)Nc1ccccc1 | 25.3 |
| COc1ccc(-n2cc3[nH]c(=O)n(Cc4cccc(F)c4)n3c2=O)cc1 | -67 |
| COc1ccc(-c2cc[nH]n2)cc1CNC1CCCC1 | 72.1 |
| Cc1cc(NC(=O)CNC2CCCN(c3cccnn3)C2)on1 (centres undefined) | 21 |
| Cc1ccc(-c2noc(CN3CCOC(CN(C)C)C3)n2)cc1F (centres undefined) | 62.3 |
| CCn1ncc2c1C(COC)CN(c1ncc(F)cn1)C2 (centres undefined) | -7.24 |
| Cc1cccc(C(=O)N2C[C@@H](C)[C@@]3(CCN(c4ccsc4)C3=O)C2)n1 | 19.4 |
| CCCN(Cc1ccccc1)Cn1nc(C)c2c(C)onc2c1=O | 49.9 |
| OCCN1CCC(CNCc2ccccc2OC(F)(F)F)CC1 | 4.8 |
| OC1CCN(c2cncc(CCC3CCCN3)n2)CC1 (centres undefined) | 9.575 |
| Cc1ccn(-c2ccnc(N3CCN(c4ncccn4)CC3)n2)n1 | 44.9 |
| Cc1cc(C2CCCN2C(=O)CN(C)Cc2ccccc2)no1 (centres undefined) | 58.7 |
| Cc1ccc2c(n1)N(Cc1ccncc1)CCN(S(C)(=O)=O)C2 | 36.9 |
| CCCc1nc(NC2(COC)CCCC2)c2cnn(C)c2n1 | 22.6 |
| COCCn1cnnc1CN(C)c1nc(N)nc2c1CCCC2 | 23.3 |
| CCOc1ccc(NC(=O)NCc2cccnc2OCC)cc1 | 13.6 |
| CCC(C)N(Cc1cccnc1)Cc1ccccc1Cn1cccn1 (centres undefined) | 31.3 |
| CC1CCN(CCCNS(=O)(=O)c2cc(F)cc(F)c2)CC1 | 51.4 |
| CCCC(C)CS(=O)(=O)NCc1cccnc1OC (centres undefined) | 1.94 |
| CNS(=O)(=O)CC(=O)N(Cc1c(F)cccc1F)C1CCCC1 | -5.59 |
| CCOC(=O)COc1cccc(NC(=O)C2COCCO2)c1 (centres undefined) | 8.24 |

| SMILES | INHIBITION [%] |
| --- | --- |
| Cc1ccncc1C(=O)N1C[C@H]2CN(CC3CCC3)C[C@@]2(C(=O)O)C1 | 42.3 |
| CCc1nc(C(=O)N2CCCC2)nn1-c1ccccc1Cl | 67.3 |
| COc1ccc(CN2C[C@@H]3OCCN(CCN4CCCC4)[C@@H]3C2)cc1 | 82.3 |
| CN(C)C(=O)N1CCN(Cc2ccccc2)[C@@H]2CS(=O)(=O)C[C@@H]21 | -33.2 |
| CCOc1ccc(C(=O)N2CCCC2c2c(C)nn(C)c2OC)cn1 (centres undefined) | -105 |
| c1ccc2c(c1)CC(N1CCCC(NCc3ccc4nonc4c3)C1)C2 (centres undefined) | 50.1 |
| Cc1ccc(C(=O)N2CCC3(CCCC3)CC2)c(=O)[nH]1 | 37.1 |
| O=C(Nc1cnccn1)[C@@H]1CCO[C@@H]2CCN(Cc3ccsc3)C[C@@H]21 | 12.4 |
| CN(C)Cc1noc2c1CN(Cc1ccc[nH]1)CC2 | 73.2 |
| CCc1cc(N(C)Cc2nonc2C)nc(N2CCOCC2)n1 | 27.7 |
| Cc1cc(O)ncc1NS(=O)(=O)c1cccc(F)c1F | 69.9 |
| O=C(NCCCc1ccco1)c1cnc(N2CCOCC2)nc1 | -18.8 |
| COc1cc(C(=O)Nc2nc(C)no2)ccc1OC1CCCC1 | 29.7 |
| CC(=O)N1CCC(NC(=O)c2ccc3c(c2O)OC(C)(C)C3)CC1 | 48.2 |
| Cc1ccc2snc(C(=O)N3CCN(C(=O)NCCC(C)C)CC3)c2c1 | 28.4 |
| O=C(c1cccnc1)N1Cc2ccccc2OCC1Cn1ccnc1 (centres undefined) | 24.8 |
| c1ccc(O[C@@H]2CN(Cc3nccs3)[C@@H]3CCCO[C@@H]32)nc1 | 27.6 |
| Cc1ccc(C(=O)N2CCc3c(CNS(C)(=O)=O)cncc3C2)o1 | -3.83 |
| O=C(Cn1ncc2ccccc21)Nc1ccnn1CC1CCOC1 (centres undefined) | 36.5 |
| Cc1ccc(N2CCCc3sc(C(=O)NCCC#N)nc32)nn1 | 35.8 |
| CCc1nc(C2CCCN2CCS(=O)(=O)c2ccccc2)no1 (centres undefined) | 22.007 |
| Cc1cnc(C(=O)N2CCOCC2C)cn1 (centres undefined) | 33.7 |
| Cc1cccnc1CN1CCOC(Cc2cccc3ccccc23)C1 (centres undefined) | 42.1 |

From ChEMBL document CHEMBL4513216, “Probing the Open Global Health Chemical Diversity Library for Multistage-Active Starting Points for Next-Generation Antimalarials” (ACS Infect Dis, 2020)
